# Screening results from PubChem BioAssay.
# In the library only some 1.5% were active in any assay of this set; here they are far more common.
# VHR inh abs = DUSP3 (human) phosphatase inhibition; recombinant VHR phosphatase, pNPP absorbance; 290,000 compounds, 0.52% hits; inhibition, % at 13.3 µM; in the data active means inhibition above about 50%
# Target sequence (P51452 whole entry, looked up): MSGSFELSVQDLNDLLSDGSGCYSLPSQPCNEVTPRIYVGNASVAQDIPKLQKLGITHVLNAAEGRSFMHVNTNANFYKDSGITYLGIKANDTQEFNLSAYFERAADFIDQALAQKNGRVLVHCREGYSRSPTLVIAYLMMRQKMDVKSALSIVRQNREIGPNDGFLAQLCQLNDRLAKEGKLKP
# PriA SSB inh = inhibitors of Klebsiella pneumoniae PriA binding to SSB C-terminal tail; AlphaScreen SSBct-PriA binding, biotinylated peptide; 430,000 compounds, 0.6% hits; inhibition, % at 33 µM; in the data active means inhibition mostly above about 37%, no sharp cut-off; inactive means mostly below about 20%
# CCHFV vOTU inh = blocks the CCHF virus ovarian tumor domain protease. CCHFV vOTU protease, Pep-AMC fluorescence. inhibition, % at 11.5 µM. 370,000 compounds, 0.55% hits; in the data active means inhibition above about 30%
# Sa ugtP lethal = compounds lethal to S. aureus RN4220 ugtP deletion mutant; OD600 growth, 16 h; growth inhibition, % (concentration not given with the values); 330,000 compounds, 0.54% hits; AID 1259309; in the data active means growth inhibition above about 68%
# RN4220 kill = S. aureus RN4220 growth inhibition; OD600, 16 h; inhibition, % (concentration not given with the values); 330,000 compounds, 0.33% hits; in the data active means inhibition above about 85%
# Numbers stand for hits; i = inactive; nt = no result shown.
SMILES,VHR inh abs,PriA SSB inh,CCHFV vOTU inh,Sa ugtP lethal,RN4220 kill
Cc1ccc(C(=O)CC(=O)c2cc(Cl)ccc2O)cc1,i,i,i,99.4,99.7
COc1ccc(/C=C2/SC(=S)N(NS(=O)(=O)c3ccc(C)cc3)C2=O)cc1,i,i,i,82,i
O=C(NN=C/C=C/c1ccccc1[N+](=O)[O-])c1cc(-c2ccccc2)n[nH]1,nt,i,nt,nt,nt
O=C(Nc1ncnc2sccc12)c1ccc2c(c1)CCCC2,nt,i,nt,nt,nt
Cc1ccc(N(C(=O)c2ccccc2Cl)C2=NC(C)CS2)c(C)c1 (centres undefined),i,i,i,88.4,i
COc1ccc([C@@H]2CC(c3ccsc3)=NN2C(=O)c2ccco2)cc1O,nt,i,nt,nt,nt
CCCCN1C(N)=NCC1Cc1ccc(O)cc1 (centres undefined),nt,nt,nt,i,i
Clc1ccc(C2CCCCNC2)cc1 (centres undefined),nt,i,nt,nt,nt
CC1CC(C)CN(S(=O)(=O)c2ccc(C(=O)Nc3nnc(-c4cccs4)o3)cc2)C1 (centres undefined),i,i,i,100,100
Cc1ccc(S(=O)(=O)C2=C(O)C(=O)N(Cc3ccc4c(c3)OCO4)[C@@H]2c2ccc(F)cc2)cc1,nt,i,nt,nt,nt
Oc1cc(Cl)ccc1Oc1ccc(Cl)cc1Cl,nt,i,i,100,100
CCNc1nc(NC(C)C)nc(NS(=O)(=O)c2ccc(N)cc2)n1,i,i,i,i,i
COC(=O)c1cc(OC)ncn1,nt,i,nt,nt,nt
COC(=O)c1ccc(C2Nc3ccc(C(C)=NNC(=O)C(OC)c4ccccc4)cc3C3C=CCC32)cc1 (centres undefined),nt,i,nt,i,i
Cc1nc(-c2ccccc2F)sc1C(=O)O,nt,i,nt,nt,nt
CC(=O)Oc1c(C)cc(Cl)cc1C(=O)Nc1ccc([N+](=O)[O-])cc1Cl,i,i,i,96.0,97.9
CN(C)c1ccc(N=Nc2ccccc2C(=O)OCC(=O)N2CCCC2)cc1,i,52.9,i,i,i
O=C(CN1CCCCC1)NCCC12CC3CC(CC(C3)C1)C2,nt,i,nt,nt,nt
COc1cccc2[nH]c3c(N4CCCCC4)ncnc3c12,i,i,i,i,i
O=S(=O)(NC1CCN(c2nccs2)C1)c1ccc(Cl)s1 (centres undefined),nt,i,nt,nt,nt
CC(=O)C(Cl)C(=O)Nc1ccccc1 (centres undefined),i,i,i,i,i
CCCc1nnsc1C(=O)NCC1CCN(C(=O)COc2ccccc2)CC1,nt,i,nt,nt,nt
Cc1c(C(=O)NC(=S)Nc2ccccc2N2CCCC2)cccc1[N+](=O)[O-],i,i,i,96.3,i
O=C(NCCO)c1c(-c2ccc3c(c2)OCO3)noc1-c1ccsc1,nt,i,i,nt,nt
COCCNC(=S)NNC(=O)c1ccccn1,nt,156,nt,nt,nt
SMILES,VHR inh abs,PriA SSB inh,CCHFV vOTU inh,Sa ugtP lethal,RN4220 kill
Cc1cccc2[nH]c3c(N4CC=C(c5ccc(F)cc5)CC4)ncnc3c12,i,i,i,89,i
FC(F)(F)c1cccc(NC(=S)Nc2ccc(Cl)cc2Cl)c1,i,i,i,84,98
COc1ccccc1OCC(=O)NCCc1ccc2c(c1)CCCN2C,nt,45,nt,nt,nt
O=C(N/N=C\c1ccccc1)c1ccccc1Br,nt,i,nt,nt,nt
COc1ncc(NC(=O)Nc2ccc(C)cc2Cl)c(N2CCOCC2)n1,nt,i,nt,nt,nt
Cc1ccc(-c2ccc(C3C4C=CCC[C@@]4(C)C(=O)N3Cc3ccccc3)c(F)c2)cc1 (some centres undefined),nt,nt,nt,81,i
Nn1c(SCc2ccccc2)nnc1-c1ccccn1,i,45,i,i,i
CCNc1nc(NCC)nc(N(n2cnnc2)S(=O)(=O)c2ccc(C)cc2)n1,i,i,i,99,97
CCn1cc(C(=O)O)c(=O)c2cc(F)c(N3CCN(S(=O)(=O)c4ccc5c(c4)OCCO5)CC3)cc21,i,i,i,100,100
Cc1ccc(Cn2ncn3c(cc4ccccc43)c2=O)cc1,i,i,i,93,i
O=C(Cc1nnc(NC(=O)Nc2ccc(Cl)cc2)s1)NCc1ccccc1,i,i,i,i,i
CN1CCCc2cc(CCNC(=O)Cc3ccc(F)cc3)ccc21,nt,i,nt,nt,nt
Cc1ccc(S(=O)(=O)N2CCCN(C(=O)c3cc4ccccc4[nH]3)CC2)cc1,50.0,i,i,i,i
COc1ccc(C=NN=C2C(=O)Nc3ccccc32)cc1O,nt,i,nt,nt,nt
CC(C)(C)c1ccc(-c2cn(C[C@H](Cc3ccccc3)n3c(=O)c4ccccc4n3Cc3ccccc3)nn2)cc1,nt,nt,i,nt,nt
CC(C)NC(=O)COc1coc(CN2CCN(Cc3ccccc3)CC2)cc1=O,53.4,i,i,i,i
O=C(CSc1cccc2cccnc12)Nc1cc(Cl)cc(Cl)c1,nt,56.8,nt,nt,nt
O=C(Nc1nnc(C2CCCCC2)s1)C1CC(=O)N(c2ccc(F)cc2)C1 (centres undefined),i,i,i,i,i
CC1N(C)c2cccc3cccc(c23)N1C,i,45.1,i,i,i
O=Cc1ccc(Oc2cc(-c3ccccc3)nc(-c3ccccc3)n2)cc1,i,i,i,100.5,i
CCOC(=O)C1CCN(c2ccc(S(=O)(=O)C(F)(F)F)cc2[N+](=O)[O-])CC1,nt,35,nt,nt,nt
COc1ccc(-c2c(-c3ccccc3OC)oc3ccccc23)cc1F,nt,i,i,89.1,i
COc1ccc(-n2c(C)cc(C)c(C(C)=O)c2=S)cc1,i,i,i,i,i
CCNc1nc(NC(C)C)nc(N(n2cnnc2)S(=O)(=O)c2ccc(C)cc2)n1,i,i,i,90,i
Cc1sc2ncnc(N3CCN(c4ncccn4)CC3)c2c1C,58,i,i,i,i
SMILES,VHR inh abs,PriA SSB inh,CCHFV vOTU inh,Sa ugtP lethal,RN4220 kill
O=C(C1CN(S(=O)(=O)C2CC2)C1)N1CCN(C(c2ccccc2)c2ccccc2)CC1,nt,i,nt,nt,nt
NNc1nc(N)nc(-c2ccccn2)n1,nt,152,nt,nt,nt
Cc1ccc(C(=O)NN=Cc2ccc([N+](=O)[O-])s2)cn1,nt,i,nt,88,i
CC(C)(C)c1cnnn1-c1ccc(C(=O)CCl)cc1,i,i,i,98,96
COC(=O)[C@]12C[C@H](CC(=O)NCc3ccccc3)C(=O)N(Cc3ccco3)C1=C[C@H](C(C)(C)C)O[C@@H]2C,nt,nt,i,nt,nt
Cc1ccc(NC(=O)COC(=O)CCc2c[nH]c3ccccc23)cc1[N+](=O)[O-],i,40,i,i,i
Cc1c(C(=O)N(Cc2ccc(N(C)C)cc2)CC2CCCO2)oc2ccccc12 (centres undefined),i,57,i,i,i
Cc1ccc2nc(-c3ccc(NC(=O)c4cc5cccnc5n(C)c4=O)cc3)sc2c1,nt,i,nt,nt,nt
O=C(N/N=C/C=C\c1ccccc1[N+](=O)[O-])c1cc(-c2ccc3ccccc3c2)n[nH]1,51.5,nt,i,nt,nt
O=C(C1CCN(S(=O)(=O)c2cccc3cccnc23)CC1)N1CCc2ccccc21,54.9,i,i,i,i
O=[N+]([O-])c1cc(CN2CCOCC2)c2cccnc2c1O,i,92,nt,nt,nt
NNc1nc(-c2ccccn2)nc2c1CCC2,nt,165,nt,nt,nt
Cc1ccc(S(=O)(=O)N2[C@@H](c3ccccc3)C(C(=O)O)=CC[C@H]2c2ccc(Cl)c(Cl)c2)cc1,nt,i,i,nt,nt
